Assay results from PubChem BioAssay AID1159580 (chemical genetic matrix, 2015).
Values joined by “and” are separate entries in the source; they are usually repeats but may differ in a detail not shown here. Equal values may be shown once. About 2,000 (36%) of roughly 5,500 compounds were called active. Not shown: some 18% with an inconclusive outcome. The list shows a part of the results. A number with no mark means an inactive call. Rule as the data show it: active = normalized growth mostly below about 0.91 (no sharp cut-off); inconclusive = no clear call, values can overlap the other calls; inactive = mostly above about 0.92.

Experiment: chemical genetic growth profiling, strain panel (AID 1159580);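 also: tested at 20 µM; growth read once vehicle control cultures reached saturation at 30 °C; 1 = growth at the plate median or of vehicle wells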
Conditions: S. cerevisiae deletion strains, growth OD

Structure (SMILES): Oc1ccc(/C=C/c2cc(O)cc(O)c2)cc1
- normalized growth (locus YJR043C, strain POL32, stronger effect = lower value): 0.946
- normalized growth (locus YJR066W, strain TOR1, stronger effect = lower value): 0.939
- normalized growth (locus YJR075W, strain HOC1, stronger effect = lower value): 0.986 and 1.01
- normalized growth (locus YKL009W, strain mrt4, stronger effect = lower value): 0.779 (active)
- normalized growth (locus YKL068W, stronger effect = lower value): 0.977
- normalized growth (locus YKL085W, strain MDH1 (second series), stronger effect = lower value): 0.982
- normalized growth (locus YKL085W, strain MDH1, stronger effect = lower value): 0.982
- normalized growth (locus YKL160W, strain elf1, stronger effect = lower value): 1
- normalized growth (locus YKL190W, strain CNB1, stronger effect = lower value): 0.992
- normalized growth (locus YKR001C, strain vps1, stronger effect = lower value): 0.692 (active)
- normalized growth (locus YKR026C, strain gcn3, stronger effect = lower value): 0.991
- normalized growth (locus YKR091W, strain srl3, stronger effect = lower value): 0.995
- normalized growth (locus YLL001W, strain dnm1, stronger effect = lower value): 1.01
- normalized growth (locus YLL026W, stronger effect = lower value): 0.99
- normalized growth (locus YLL041C, strain sdh2, stronger effect = lower value): 0.991
- normalized growth (locus YLR027C, strain aat2, stronger effect = lower value): 0.994
- normalized growth (locus YLR039C, strain RIC1, stronger effect = lower value): 0.87
- normalized growth (locus YLR058C, strain SHM2, stronger effect = lower value): 0.972
- normalized growth (locus YLR102C, strain apc9, stronger effect = lower value): 0.997
- normalized growth (locus YLR113W, strain HOG1, stronger effect = lower value): 1.04
- normalized growth (locus YLR221C, strain rsa3, stronger effect = lower value): 0.972
- normalized growth (locus YLR258W, strain gsy2, stronger effect = lower value): 0.986
- normalized growth (locus YLR262C, strain YPT6 (second series), stronger effect = lower value): 0.822 (active)
- normalized growth (locus YLR262C, strain YPT6, stronger effect = lower value): 0.877
- normalized growth (locus YLR268W, strain sec22, stronger effect = lower value): 0.894
- normalized growth (locus YLR320W, strain mms22, stronger effect = lower value): 0.971
- normalized growth (locus YLR330W, strain CHS5, stronger effect = lower value): 0.998
- normalized growth (locus YLR342W, strain FKS1 (second series), stronger effect = lower value): 0.946
- normalized growth (locus YLR342W, strain FKS1, stronger effect = lower value): 0.993
- normalized growth (locus YLR357W, strain rsc2, stronger effect = lower value): 0.976
- normalized growth (locus YLR370C, strain arc18, stronger effect = lower value): 1.01
- normalized growth (locus YLR371W, strain rom2, stronger effect = lower value): 0.766 (active)
- normalized growth (locus YLR384C, strain iki3, stronger effect = lower value): 0.996
- normalized growth (locus YLR418C, strain cdc73, stronger effect = lower value): 0.686 (active)
- normalized growth (locus YML016C, strain PPZ1, stronger effect = lower value): 0.993
- normalized growth (locus YML032C, strain rad52, stronger effect = lower value): 0.938
- normalized growth (locus YML120C, strain ndi1, stronger effect = lower value): 0.956
- normalized growth (locus YML124C, strain tub3, stronger effect = lower value): 0.993
- normalized growth (locus YMR058W, strain fet3, stronger effect = lower value): 0.975
- normalized growth (locus YMR078C, strain ctf18, stronger effect = lower value): 0.96
- normalized growth (locus YMR125W, strain sto1, stronger effect = lower value): 0.999
- normalized growth (locus YMR129W, stronger effect = lower value): 0.996
- normalized growth (locus YMR205C, strain PFK2, stronger effect = lower value): 0.976
- normalized growth (locus YMR223W, strain ubp8, stronger effect = lower value): 0.923
- normalized growth (locus YMR231W, strain pep5, stronger effect = lower value): 1
- normalized growth (locus YMR263W, strain SAP30, stronger effect = lower value): 0.997
- normalized growth (locus YMR307W, strain GAS1, stronger effect = lower value): 0.538 (active)
- normalized growth (locus YNL067W, strain RPL9B, stronger effect = lower value): 0.979
- normalized growth (locus YNL071W, strain lat1, stronger effect = lower value): 0.988
- normalized growth (locus YNL175C, strain NOP13, stronger effect = lower value): 0.958
- normalized growth (locus YNL183C, strain NPR1, stronger effect = lower value): 0.962
- normalized growth (locus YNL197C, strain WHI3, stronger effect = lower value): 0.966
- normalized growth (locus YNL209W, strain ssb2, stronger effect = lower value): 0.979
- normalized growth (locus YNL224C, strain SQS1, stronger effect = lower value): 0.974
- normalized growth (locus YNL233W, strain BNI4, stronger effect = lower value): 0.924
- normalized growth (locus YNL248C, strain rpa49, stronger effect = lower value): 0.983
- normalized growth (locus YNL250W, strain rad50, stronger effect = lower value): 0.971
- normalized growth (locus YNL271C, strain bni1, stronger effect = lower value): 0.951
- normalized growth (locus YNL298W, strain CLA4, stronger effect = lower value): 0.92
- normalized growth (locus YNL307C, strain MCK1, stronger effect = lower value): 0.99
- normalized growth (locus YNL322C, strain KRE1 (second series), stronger effect = lower value): 0.998
- normalized growth (locus YNR049C, strain mso1, stronger effect = lower value): 1.01
- normalized growth (locus YNR052C, strain pop2, stronger effect = lower value): 0.833 (active)
- normalized growth (locus YOL012C, strain htz1): 0.774
- normalized growth (locus YOL147C, strain pex11, stronger effect = lower value): 0.926 (active)
- normalized growth (locus YOR001W, strain rrp6, stronger effect = lower value): 0.985
- normalized growth (locus YOR061W, strain CKA2, stronger effect = lower value): 0.995
- normalized growth (locus YOR069W, strain VPS5, stronger effect = lower value): 0.998
- normalized growth (locus YOR070C, strain gyp1, stronger effect = lower value): 0.986
- normalized growth (locus YOR080W, strain dia2, stronger effect = lower value): 0.994
- normalized growth (locus YOR083W, strain WHI5 (second series), stronger effect = lower value): 0.98
- normalized growth (locus YOR083W, strain WHI5, stronger effect = lower value): 0.965
- normalized growth (locus YOR106W, strain vam3, stronger effect = lower value): 0.982
- normalized growth (locus YOR136W, strain idh2, stronger effect = lower value): 0.965
- normalized growth (locus YOR144C, strain elg1, stronger effect = lower value): 0.963
- normalized growth (locus YOR184W, strain ser1, stronger effect = lower value): 0.729 (active)
- normalized growth (locus YOR231W, strain MKK1, stronger effect = lower value): 0.98
- normalized growth (locus YOR265W, strain rbl2, stronger effect = lower value): 0.985
- normalized growth (locus YOR270C, strain vph1, stronger effect = lower value): 0.963
- normalized growth (locus YOR290C, strain snf2, stronger effect = lower value): 0.95
- normalized growth (locus YOR316C, strain cot1, stronger effect = lower value): 0.982
- normalized growth (locus YPL051W, strain arl3, stronger effect = lower value): 0.983
- normalized growth (locus YPL055C, strain LGE1, stronger effect = lower value): 0.894
- normalized growth (locus YPL078C, strain atp4, stronger effect = lower value): 0.994
- normalized growth (locus YPL106C, strain sse1, stronger effect = lower value): 1.02
- normalized growth (locus YPL240C, strain hsp82, stronger effect = lower value): 0.988
- normalized growth (locus YPL241C, strain CIN2, stronger effect = lower value): 0.985
- normalized growth (locus YPL256C, strain CLN2, stronger effect = lower value): 0.975
- normalized growth (locus YPR119W, strain clb2, stronger effect = lower value): 0.981
- normalized growth (locus YPR141C, strain kar3, stronger effect = lower value): 0.973
- normalized growth (locus YPR163C, strain tif3, stronger effect = lower value): 0.909 (active)
- normalized growth (locus YPR167C, strain met16, stronger effect = lower value): 0.978
- normalized growth (strain wtn01, stronger effect = lower value): 0.895 (active)
